# Data from the supplement of paper PMC10338343.
# ± gives the standard deviation. Whole data set: some 8,200 sequences, median “pre-steady-state target cleavage rate” near 0.024, cut for the highest 2% near 1.3. The full list was thinned out, with the highest values kept by preference.
# System: MIWI (PIWIL1) piRISC loaded with L1MC piRNA (30 nt)
# Experiment: pre-steady-state target cleavage rate (min^-1); MIWI and MILI are mouse PIWI proteins and EfPiwi is from a freshwater sponge; tags in brackets are library labels; higher = faster piRNA-guided slicing of the target
# Conditions: guide: L1MC piRNA 5'p-UAACUAAAUACUAUGCAAGCUGUAGGUCCU
# How it was run: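 Cleave-'n-Seq: a transcribed, DNA-blocked target RNA library (0.1 nM) was mixed with 1 nM active affinity-purified piRISC carrying one synthetic guide, with or without 500 nM GTSF1 partner protein, in HEPES–potassium acetate buffer at 33 °C for 0–8 or 0–960 min. Uncleaved targets were sequenced and normalised to depth and to weakly complementary targets. Three trials were pooled, and k3 was capped at 0.0001 min^-1. The pre-steady-state cleavage rate came from a burst-and-steady-state fit.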
# [1] = auxiliary factor: 500 nM mouse GTSF1
# [2] = auxiliary factor: none (no GTSF1)
Sequence,pre-steady-state target cleavage rate [1],pre-steady-state target cleavage rate [2]
UCCACCUACAGCUUGCAUAGAAUUUACAAA,0.308 ± 0.054,
UGGACCUACAGCUUGCAUAGUAUUUAGUAA,1.11 ± 0.064,0.0627 ± 0.014
UGGACCUACAGGAUGCAUAGUAUUUACAAA,0.216 ± 0.039,
UCCUGCUACAGCUUGCAUAGAAUUUACAAA,0.309 ± 0.065,
UGGACCUACACCUUGCAUAGUAUAUAGUUA,0.523 ± 0.041,0.0327 ± 0.007
UGGACCUGACAGCUUGCAUAGUAUUUAGUUA,1.56 ± 0.12,0.0824 ± 0.017
UCCUGGAUGUCCUUGCAUAGUAUAAUGUUA,0.0139 ± 0.0063,
AGGACCUACACUUGCAUAGUAUUUAGUUA,1.15 ± 0.043,0.0736 ± 0.016
UCCUGCAACAGCUUGCAUAGUAUUUAGUUA,1.57 ± 0.12,0.0696 ± 0.017
UCCUGGAACAGGUUGCAUAGUAUUUAGAAA,0.362 ± 0.043,
UCCACGAUCAGCUUGCAUAGUAUUUAGUAA,1.09 ± 0.079,0.0387 ± 0.009
UCCUGGAUGUCGAACCAUACUAAUUAGUUA,,< 0.0001
UCCUGGAUGUCGAACGUAUCUAAUUAGUAA,,< 0.0001
UCCACCUACUGCUUGCAUAGUAUUUAGAUA,0.253 ± 0.043,0.0104 ± 0.0021
UCGACGUACAGCUUGCAUAGUAUUUAGAAA,0.288 ± 0.026,0.0106 ± 0.0026
UGGACCUUCAGCUUGCAUAGUAUUUAGUUA,1.45 ± 0.067,0.069 ± 0.011
UGGACCUACAGAUUGCAUAGUAUUUAGUUA,1.12 ± 0.11,0.042 ± 0.0077
UGGACCUACAGCUUGCAUAGUAUUUAGCUUA,0.316 ± 0.023,0.0288 ± 0.0059
UCGACCUUCAGCUUGGAUAGUAUUUAGUUA,1.49 ± 0.05,0.0525 ± 0.0074
UGGAGGUACAGCUUGCAUAGUAUUUUCAAA,0.0674 ± 0.014,0.00316 ± 0.0017
UCCUGGAUCAGCUUGCUUAGUUUUUAGUUA,0.0882 ± 0.01,0.0125 ± 0.0034

Sequence,pre-steady-state target cleavage rate [1],pre-steady-state target cleavage rate [2]
UCGACCAACAGCUUGCAUAGUAUUUAGAUA,0.54 ± 0.029,0.0297 ± 0.0066
UGGACCUACAGACUUGCAUAGUAUUUAGUUA,1.13 ± 0.1,0.0446 ± 0.0075
UCCACCUACAGCUUGCAUAUUAUUUAGUUA,1.01 ± 0.075,0.0312 ± 0.007
UGGACCUACCGCUUGCAUAGUAUUUAGUUA,1.57 ± 0.11,0.0558 ± 0.0098
UCCUCCUACAGCUUCGAUAGUAUUUAGAAA,0.0755 ± 0.019,
UCCUGCAACAGCUUCCAUAGUAUUUAGUUA,0.0524 ± 0.015,
UCCUGGAUGUCCUUGCAUAGUAUUGAGUUA,0.142 ± 0.031,0.00653 ± 0.0024
UCCUGGAUGUCCUUGCAUAGUAUUUAGUGUA,0.0232 ± 0.0073,0.00487 ± 0.0027
UCCACCUACACCUUGCAUAGUAUAUAGUUA,0.543 ± 0.068,0.025 ± 0.0054
AGGACCUUCAGCUUGCAAAGUAUUUAGUUA,1.3 ± 0.051,0.0464 ± 0.0089
UCCUGCUACAGCUUGCAUAGUCAUUUAGUUA,0.0744 ± 0.02,0.00362 ± 0.0031
UCGACCUAGCAGCUUGCAUAGUAUUUAGUUA,1.34 ± 0.058,0.0726 ± 0.016
AGGACCUACAGCUUGCAUAGUAUUUAGUA,0.795 ± 0.042,0.0502 ± 0.014
UCGACCUACAGUCUUGCAUAGUAUUUAGUUA,1.16 ± 0.063,0.0611 ± 0.012
UCCUGGUACAGCUUGCAUAGUAUUUAGUCUA,0.0829 ± 0.026,0.00718 ± 0.0028
UCGACCUACAGCUUGCAAAGUAUUUACAAA,0.33 ± 0.035,0.00465 ± 0.002
UCCUGGAACAGCAUGCAUAGUAUUUACUUA,0.446 ± 0.045,0.0279 ± 0.0094
UCCACCUACAGCUUGCUUAGUUUUUAGUUA,0.175 ± 0.017,0.0103 ± 0.002
UGGACCUACAGCUUGGAUAGUAUUUAGAAA,0.342 ± 0.047,0.0107 ± 0.003
AGGACCUACAGCUUCGCAUAGUAUUUAGUUA,1.27 ± 0.071,0.0296 ± 0.0087
UCGACCAACAGCUUGCAUAGUAUUUAGUAA,1.2 ± 0.065,0.0413 ± 0.0084

Sequence,pre-steady-state target cleavage rate [1],pre-steady-state target cleavage rate [2]
UCCUCCUACAGCUUGCAUUGUAUUAAGUUA,0.309 ± 0.026,0.00813 ± 0.0024
UGGACCUACAGCUUGCAUAGUAUUUACUUA,0.24 ± 0.021,0.0361 ± 0.0058
UGGACCUACAGCUAGGAUAGUAUUUAGUUA,1.39 ± 0.068,0.00938 ± 0.0019
UCCUGCUACAGCUUGCAUAUAUUUAGUUA,0.408 ± 0.045,0.00397 ± 0.0033
UGGACCUACAGCUUGCAUAGUUAAUAGAAA,0.0323 ± 0.01,
AGGACCUACAGCUUGGAUAGUAUUUAGAUA,0.527 ± 0.057,0.0218 ± 0.0053
UCCUCCAACAGCUUGCAUAGUAUUUACUUA,0.267 ± 0.026,0.0243 ± 0.0038
UCCUGGAUGUCGAACGUAUGUAUUUUAGUUA,< 0.0001,
UCCUGGAACAGCUUGCAUGUAUUUAGUUA,0.103 ± 0.015,0.00591 ± 0.0032
UCCUCCUACCGCUUGCAUAGUAUUUAGUUA,1.34 ± 0.062,0.0565 ± 0.0099
UCCACCUAGUGCUUGCAUAGUAUUUUCAAA,0.0568 ± 0.012,
AGGACCUACAGGAAGCAUAGUAUUUUCAAA,0.132 ± 0.024,
AGCACCUACAGCUUGCAUAGUAUUUAGUUA,1.19 ± 0.16,0.246 ± 0.073
UCCUGGAUCAGCUUGCAUAGUAUUUAGUUUA,1.64 ± 0.071,0.0415 ± 0.011
UGGACGUACAGCUUGCAUAGUAUUAAGUUA,0.721 ± 0.069,0.0383 ± 0.0073
UCCACCUACUCGUUGCAUAGUAUUUAGUAA,0.406 ± 0.031,0.00745 ± 0.0019
UCCUCCUACAGCUUGCAUAGUAAAAAGUUA,0.231 ± 0.023,
UCCUCAUACAGCUUGCAUAGUAUUUAGUUA,1.47 ± 0.054,0.0664 ± 0.01
UCCUCCUCCAGCUUGCAUAGUAUUUAGUUA,1.12 ± 0.027,0.0546 ± 0.0092
UCGACCUACAGCCUUGCAUAGUAUUUAGUUA,1.28 ± 0.046,0.0668 ± 0.014
UCGACCUACAGCUUGGUUAGUAUUUAGUUA,1.42 ± 0.058,0.00908 ± 0.0026
